Laboratory results from PubChem BioAssay AID2673 (National Center for Advancing Translational Sciences (NCATS), 2010).
Inconclusive results are not listed. Calls of active or inactive are those of the source. Calls come from the whole dose curve; as a rule, active = well fitted activation curve with a large enough effect; inconclusive = small, poorly fitted or top-dose-only effect; inactive = no such curve, though single readings can be large or run the other way.

assay: qHTS Multiplex Assay to Identify Dual Action Probes in a Cell Model of Huntington: Cytoprotection confirmation (ATP); conditions: PC12 HttQ103 induced, ATP luminescence 40 h; series mostly up to 46.1 µM; cytoprotection, positive = protection: at the top concentration
Procedure, shortened: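 Cell survival measured by luminescent ATP content (ATPlite) in tebufenozide-induced (100 nM) PC12 HTTQ103-GFP cells treated with compounds, in phenol red-free DMEM with equine and calf serum.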

cytoprotection, positive = protection, inactive:
Cn1nnnc1Sc1ncnc2scc(-c3ccc(N)cc3)c12 6.19%
CN(C)CCCSc1ccccc1NC(=O)/C=C\c1ccccc1 -24.2%
COc1ccc(NC(=O)c2sc(SC)nc2N)cc1 -9.58%
CN1C(=O)C2(c3ccccc31)C1CCCC=C1C(C#N)=C(N)C2(C#N)C#N (configuration not stated) 5.27%
NC(=O)c1sc2nc3c(c(-c4cccs4)c2c1N)CCCCC3 -0.102%
Cc1nnsc1C(=O)N/N=C/c1ccc2ccccc2c1O -67.4%
CCOC(=O)c1noc(C)c1C(=O)Nc1cccc(F)c1 -11.4%
O=[N+]([O-])c1ccc(O)c2ncccc12 -52.7%
COc1ccccc1-c1csc2ncnc(Sc3nnnn3C)c12 23.1%
CCN(Cc1ccncc1)C(=O)c1cc(Br)cc(Br)c1O -3.56%
CC(=O)OCC1=C(C(=O)O)N2C(=O)[C@@H](NC(=O)Cc3cccs3)[C@H]2SC1 -25.3%
COc1ccc2c(c1)-c1c(ssc1=S)C(C)(C)N2 4.29%
Cn1nnnc1Sc1ncnc2scc(Br)c12 -109%
CNCCCN1c2ccccc2CCc2ccccc21 -12.1%
NC(=O)C1CCN(CCC(=O)Nc2ccc(Br)cc2)CC1 -5.63%
Cc1ccccc1-c1csc2ncnc(Sc3nnnn3C)c12 13%
COc1cc(Cc2cnc(N)nc2N)cc(OC)c1OC 1.87%
Cn1nnnc1Sc1ncnc2scc(-c3ccccc3F)c12 27.7%
Cn1nnnc1Sc1ncnc2scc(-c3cccc(S(C)(=O)=O)c3)c12 -108%
CCc1ccc2oc(-c3cc(N)ccc3O)nc2c1 -77.5%
COc1ccc(C(=O)Cc2ccc(OC)c(OC)c2)cc1 -11.5%
Fc1ccc(N2CCN(c3ncnc4nc[nH]c34)CC2)cc1 -30.4%
Cc1cccc(/C=N/NC(=O)c2cc3c(s2)-c2ccccc2CC3)c1 -29.8%
CC(C(=O)O)c1ccc(CC2CCCC2=O)cc1 (configuration not stated) -43.9%
O=C(NCc1ccco1)c1cc2ccc(O)cc2oc1=O -11.2%
Cc1ccccc1N=C(N)Nc1ccccc1C -20.4%
CS(=O)(=O)c1ccc([C@H](O)[C@H](CO)NC(=O)C(Cl)Cl)cc1 -10.2%

Potency, active:
Cn1nnnc1Sc1ncnc2scc(-c3ccc4c(c3)OCO4)c12 22.4 µM
Cn1nnnc1Sc1ncnc2scc(-c3cccc(Cl)c3)c12 14.1 µM
Cn1nnnc1Sc1ncnc2scc(-c3ccc[nH]3)c12 12.6 µM
Cn1nnnc1Sc1ncnc2scc(-c3cnc(N)nc3)c12 35.5 µM
Cn1nnnc1Sc1ncnc2scc(-c3ccccc3Br)c12 35.5 µM
